# Source: PubChem BioAssay
# This is a sample that favours compounds with a hit; in the whole collection about 2.3% have one here.
# aSyn rescue: rescues yeast growth from alpha-synuclein toxicity. AID 652106. Yeast expressing alpha-synuclein, growth rescue, BacTiter-Glo, 24 h. 0.14% of 370,000 active. Potency, µM (titrated, usually from 46.1 µM), without a hit: at the top dose growth rescue (activation), hits mostly activators; note: potency is the fitted concentration of half-maximal effect; % of control where 0% means no effect; nearly all actives have a fitted effect of over 65% in size
#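 Rescue of yeast growth: cells expressing toxic alpha-synuclein, induced in galactose at OD600 0.02, incubated with compound 24 h at 30 C. ATP luminescence quantified growth; inhibitors of toxicity appear as activators.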
# MmCpn inh: inhibitors of Methanococcus maripaludis chaperonin TRiC (MmCpn); purified Mm-Cpn ATPase, ADP Transcreener TR-FRET; Potency, µM (top dose mostly 76.9 µM), without a hit: at the highest dose activity, negative = inhibition, actives largely listed as inhibitors; 0.031% of 330,000 active; note: potency is the fitted concentration of half-maximal effect; % is set by controls: 0 for no effect and ±100 for the full control effect; nearly all actives have a fitted effect of over 80% in size
#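 Inhibition of chaperonin ATP hydrolysis is measured as reduced ADP production, detected by competitive TR-FRET in which signal falls with ADP. Final enzyme 25 nM and ATP 10 uM, reacted 30 min at 37°C.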
# TDP43 rescue: TDP-43 toxicity inhibition in yeast; TDP-43 expressing yeast growth rescue, BacTiter-Glo, 24 h; Potency, µM (doses to about 46.1 µM), for the others: top-dose growth rescue (activation), actives largely listed as activators; 1.8% of 410,000 active; note: potency is the fitted concentration of half-maximal effect; % of control where 0% means no effect; nearly all actives have a fitted effect of over 50% in size
#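 Cell-based yeast growth screen: TDP-43 expression induced in galactose, inoculum OD600=0.02 after raffinose pregrowth to mid-log. Read-out BacTiter-Glo luminescence at 24 hr, 30 deg C; inhibition of toxicity seen as signal increase.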
# CCT modulator: modulators of cytosolic chaperonin (CCT/TRiC) activity. AID 651819. 0.3% of 360,000 active. purified chaperonin ATPase assay, HTRF ADP detection, 30 min. activity change, % (no concentration beside the values), hits read low; in the data active = activity change below about -30%; note: % is set by controls: 0 for no effect and ±100 for the full control effect
#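 TRiC (40 or 20 nM final, by batch activity) in 30 mM Tris pH 7.4, 100 mM KCl, 5 mM MgCl2, 1 mM DTT was treated with compound at 76 uM single dose, then 10 uM ATP, 30 min at 37 °C. ADP was read by HTRF Transcreener.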
# FUS yeast rescue: suppressors of FUS proteinopathy in yeast. S. cerevisiae FUS-expressing, growth rescue, OD600, 24 h. Potency, µM (doses to about 76.6 µM), actives largely listed as activators. 0.24% of 390,000 active;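 note: potency is the fitted concentration of half-maximal effect; plate controls were DMSO vehicle for no effect and reference control for full effect; nearly all actives have a fitted effect of over 55% in size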
#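 Toxicity suppression screen in FUS-yeast. Cells induced with 2% galactose, starting OD 0.005, treated 24hr at 30C with compounds at multiple final concentrations; growth by OD600.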
# Abeta rescue: A-beta toxicity reversal in yeast; Potency, µM (doses to about 46.1 µM), most hits filed as activators; AID 1347071; yeast expressing A-beta42, growth rescue, OD600, 48 h; response scale: 0% DMSO, 100% iron-clioquinol control; 0.063% of 410,000 active; note: potency is the fitted concentration of half-maximal effect; nearly all actives have a fitted effect of over 55% in size
#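 Yeast growth medium received pinned compounds, then yeast cells expressing toxic A-beta were added; plates incubated at 30 C for 48 hr. Growth read as absorbance at 600 nm, normalized to DMSO and equimolar FeCl3 plus clioquinol controls.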
# Active calls of the source: *; i = inactive; ? = inconclusive; · = no result given; ! = a repeat was not active; [ ] = another dose, or the depositor's remark. Unless noted, calls come from the whole dose curve; as a rule, active = well fitted curve in the direction sought with a large enough effect; inconclusive = small, poorly fitted or top-dose-only effect, or another doubt; inactive = no such curve, though single readings can be large; an effect the other way counts as inactive or inconclusive.
SMILES,aSyn rescue,MmCpn inh,TDP43 rescue,CCT modulator,FUS yeast rescue,Abeta rescue
C[C@H](CO)N1C[C@H](C)[C@H](CN(C)C(=O)Cc2ccncc2)Oc2ncc(Br)cc2C1=O,2%,·,4%,-1,i,i
COC(=O)C1=C(c2ccc(-c3ccccc3)c(F)c2)C[C@@H]2CC[C@H]1N2C(=O)N1CCCC1,-23%,0%,25µM*,-33*,?,i
CC1CCCC(C)N1C(=O)CSc1nc2c(c(=O)n(C)c(=O)n2C)n1C (stereo not drawn),2%,?,-23%,0,i,i
Nc1ccc(Cl)cc1C(=O)c1ccccc1,6%,0%,-2%[0.397 µM],-1,i,i
COC(=O)C1=C(c2ccc(-c3ccccc3)c(F)c2)C[C@@H]2CC[C@H]1N2C(=O)N1CCCCC1,-21%,-16%,-1%,1,i,i
Cc1ccc(CN2C(=O)c3ccccc3Sc3ccc(C(=O)N4CCC5(CC4)OCCO5)cc32)cc1,·,·,13%,·,?,i
CCOC(=O)C1(c2ccccc2)CCN(CCC(=O)Nc2ccc(C(=O)OC)cc2)CC1,6%,-2%,2%,-2,i,i
Cc1[nH]c2ccccc2c1C(=O)CN1CC=C(c2ccccc2)CC1,0%,2%,-5%,-4,i,i
C=Cc1cc(OC)c2c(c1)c(=O)oc1c2cc(OC)c2c(O)ccc(C3OC(C)C(O)C(C)(O)C3O)c21 (stereo not drawn),0.63µM*,·,14µM*,0,·,i
Cc1ccc2c(C)c3ccc4ccccc4c3c[n+]2c1,?,·,2.5µM*,-1,·,i
COc1ccc(N2C(=O)/C(=C/c3ccc(C)o3)C(=O)NC2=S)cc1,5%,-5%,7.1µM*,1,i,i
C=C(CC1CC(O)[C@]2(C)OC3CC4OC5C[C@]6(C)O[C@]7(C)CCC8OC9C[C@]%10(C)OC%11C(C)=CC(=O)OC%11CC%10OC9C[C@@H](C)C8OC7CC6O[C@]5(C)C/C=C\C4OC3CC2O1)C(=O)O (stereo partly drawn),8%,·,?,-2,?,i
O=C(Nc1ccc2c(c1)OCCO2)c1cccn(Cc2cccc(F)c2)c1=O,·,·,35µM*,·,i,i
Cc1ccccc1-n1nc(C)c2c1NC(=O)CSC2c1ccc(Cl)cc1 (stereo not drawn),·,·,18µM*,·,i,i
COc1cc2c(c3oc4cccc(O)c4c(=O)c13)[C@@H]1C=CO[C@@H]1O2,·,·,·,·,i,·
C=C(C=O)C[C@@H]1C[C@H](O)C2OC3C[C@]4(C)OC5/C=C\CC6OC7C(CC=CCC6OC5CCCC4OC3CC2O1)OC1CC2OC3CC(=O)OC3C[C@@H](C)C[C@@]2(C)OC1C[C@@H]7C (stereo partly drawn),0%,0%,22µM*,-2,i,i
C[C@@H]1O[C@@H](O[C@@H]2C=C3CC[C@@H]4[C@@H](CC[C@]5(C)[C@H](c6ccc(=O)oc6)CC[C@@]45O)[C@@]3(C)CC2)[C@H](O)[C@H](O)[C@H]1O,0%,·,·,·,·,·
O=C1C=CC2C3C(=O)N(c4ccccc4)C(=O)C3C1N2Cc1ccccc1 (stereo not drawn),8%,·,13µM*,-3,·,i
COc1ccc(-c2ccc3c(c2)CN(C(=O)C(C)(C)C)Cc2cnnn2-3)cc1,4%,·,18µM*,-6,i,i
O=S(=O)(c1ccc(Cl)cc1)N1CCC(n2cnc3cc(C(F)(F)F)ccc32)CC1,?,·,32µM*,-2,·,i
CN(C)C(=O)Oc1cccc(NC(=O)N2CCOCC2)c1,-2%,1%,13%,-2,i,i
Cc1ccc(Cl)cc1N1CCN(c2ncnc3c2nc2n3CCCC2)CC1,·,·,14µM*,·,i,i
O=S(=O)(Nc1ccc(-c2nc3ccccc3o2)cc1)c1ccccc1,2%,1%,14µM*,0,i,i
CCOC(=O)c1ccc(N2C(=O)CC(N3CCC(O)(c4ccc(Cl)cc4)CC3)C2=O)cc1 (stereo not drawn),15%,6%,5.6µM*,-1,i,i
